# Mac1 fbg inh – inhibitors of CD11b/CD18 adhesion to fibrinogen, primary screen, K562 cells, luminescence. AID 1497, 2009. Integrin beta-2 (Homo sapiens) + Integrin alpha-M (Homo sapiens), P05107+P11215. inhibition, % at 10 µM. hit rate 0.54% among 93,000. ATPlite luminescence; Mn2+ added to activate the integrin;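 active means primary inhibition of 50% or more at 10 µM, then 40% or more on retest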
# ERa SRC1 pot – enhancers of ERα–SRC-1 coactivator binding, primary screen, biochemical, TR-FRET, ERα LBD, low estradiol. Estrogen receptor (Homo sapiens), P03372. TR-FRET ERalpha-LBD/SRC-Cy5 coactivator binding, 2 h; 100 = basal binding, no effect. coactivator binding (% of control), % at 25.6 µM. hit rate 1.3% among 86,000. AID 639, 2007; in the data active means activity above about 200%;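 further: binding measured in presence of low estradiol as agonist stimulus; 0% = peptide alone without receptor and 100% = receptor with peptide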
# Target sequence (P03372 whole entry, looked up, the tested form may be a part): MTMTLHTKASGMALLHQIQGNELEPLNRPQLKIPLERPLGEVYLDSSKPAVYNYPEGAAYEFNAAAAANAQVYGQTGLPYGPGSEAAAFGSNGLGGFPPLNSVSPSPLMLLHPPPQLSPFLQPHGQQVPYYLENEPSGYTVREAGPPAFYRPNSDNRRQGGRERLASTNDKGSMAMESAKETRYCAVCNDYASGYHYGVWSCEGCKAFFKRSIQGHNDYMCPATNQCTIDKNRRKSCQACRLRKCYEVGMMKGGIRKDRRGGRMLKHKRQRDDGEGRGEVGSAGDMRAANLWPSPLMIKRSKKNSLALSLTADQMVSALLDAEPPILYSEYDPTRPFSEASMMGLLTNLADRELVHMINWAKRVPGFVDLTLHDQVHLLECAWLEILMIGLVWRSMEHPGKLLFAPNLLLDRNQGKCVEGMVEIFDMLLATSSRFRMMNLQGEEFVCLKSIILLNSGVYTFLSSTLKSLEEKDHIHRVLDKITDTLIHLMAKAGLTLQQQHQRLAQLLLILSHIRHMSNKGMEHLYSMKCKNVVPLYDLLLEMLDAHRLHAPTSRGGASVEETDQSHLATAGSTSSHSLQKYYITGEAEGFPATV
# ERb coact inh – inhibitors of ERβ-SRC1 coactivator interaction, primary screen, biochemical, TR-FRET, ERβ LBD, SRC-1 peptide; TR-FRET ER-beta LBD / SRC1-Cy5 peptide binding; receptor agonist-loaded with 1 µM estradiol; inhibition, % at 25.6 µM; hit rate 1.3% among 86,000; AID 633, 2007;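 active means compounds whose percent inhibition of the receptor-coactivator binding signal exceeds about 50% in the single-dose screen, limit read from the data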;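 further: 0% = receptor plus peptide wells without compound and 100% = peptide-only wells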
# CD11b adhes enh – enhancers of CD11b/CD18 adhesion to fibrinogen, primary screen, K562 cells, luminescence; Integrin beta-2 (Homo sapiens) + Integrin alpha-M (Homo sapiens), P05107+P11215; ATPlite luminescence; activation, % at 10 µM; hit rate 0.07% among 93,000; AID 1499, 2009;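 active means 10 µM primary screen giving 50% or more activity, confirmed by 40% or more on retest at that dose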
# ERa SRC1 inh – ERα–SRC-1 coactivator interaction inhibitors, primary screen, biochemical, TR-FRET, ERα LBD, estradiol-bound | AID 629, 2007 | inhibition, % at 25.6 µM | TR-FRET ER-alpha LBD / SRC-1 peptide | Estrogen receptor (Homo sapiens), P03372 | hit rate 1.7% among 86,000; in the data active means inhibition above about 50%;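 further: 0% = receptor plus peptide control and 100% = peptide only without receptor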
# Starred values were filed as active, the others as inactive; . = no result shown; [ ] = another dose, or the depositor's remark. A selection: hits, their analogues and other compounds. The true share with any hit is near 3.1%.
SMILES,Mac1 fbg inh,ERa SRC1 pot,ERb coact inh,CD11b adhes enh,ERa SRC1 inh
Cc1nc(SCC(=O)Nc2c(C)n(C)n(-c3ccccc3)c2=O)[nH]c(=O)c1C,.,94.4,-24.2,.,-25.4
CCN1CCCC1CNC(=O)Cn1cnc2sc(C)c(S(=O)(=O)N3CCC(C)CC3)c2c1=O (centres undefined),.,98.3,24.1,.,6.0
Cc1ccc2nc(-c3cccc(NC(=O)c4ccc5c(c4)OCCO5)c3)oc2c1,7.2,102.4,42.4,0.2,68.0*[fluorescence artefact?]
O=C(C[n+]1cnn(CC(=O)c2ccc(Cl)cc2Cl)c1)c1ccc([N+](=O)[O-])cc1,-5.1,.,.,0.4,.
CN1CCc2c(sc(/N=C/c3cccs3)c2C(N)=O)C1,-3.8,70.4,73.9*[fluorescence artefact?],0.3,24.1
Cc1ccccc1C(=O)OCCCN=C1NS(=O)(=O)c2ccccc21,.,113.9,0.3,.,-3.1
Cc1ccc(CSc2nc3ccncc3[nH]2)cc1,101.4*,100.1,-5.6,-9.5,2.0
COc1ccc(-c2cc3nc4c(c(=O)n3[nH]2)CCC4)cc1,-10.3,39.5,42.9,7.9,52.0*[fluorescence artefact?]
COCCCn1c(=N)c(C(=O)NCc2ccc3c(c2)OCO3)cc2c(=O)n3ccccc3nc21,-22.1,71.0,16.4,-0.8,18.6
Cc1ccc(C(=O)COC(=O)CCC(=O)Nc2cccc(Cl)c2)cc1[N+](=O)[O-],-5.8,.,.,1.4,.
Cn1ccnc1SCC(=O)Nc1ccc2c(c1)COC2=O,.,95.5,21.5,.,24.3
Cc1ccc(-c2cc3c(nn2)-c2ccccc2C3=O)cc1,.,60.5,37.0,.,63.2*[fluorescence artefact?]
COc1ccc(CNC(=O)C2CC(c3cccc(OC)c3)=NO2)cc1 (centres undefined),13.2,107.9,73.2*[fluorescence artefact?],-5.0,-6.5
Cc1ccc(NS(=O)(=O)c2ccc3c(c2)oc(=O)n3C)cc1F,-6.5,221.2*,-5.8,-1.5,-7.6
Cn1c(C(=O)NCCCN2CCCC2=O)cc2c(=O)n3ccccc3nc21,.,111.2,-3.3,.,-3.6
Cc1c(C(=O)NC2CCCc3ccccc32)oc2ccc(S(=O)(=O)N3CCOCC3)cc12 (centres undefined),8.5,118.2,19.0,56.6*,10.4
CCOC(=O)C1=C(CC)Nc2ccccc2N=C1NC(=O)Nc1ccc(Cl)c(Cl)c1,90.5*,.,.,-13.0,.
O=C1N=C(N2CCCCC2)SC1=C1CCCCC1,4.9,89.5,-0.2,-5.3,-2.0
O=C(CSc1nnc(-c2ccncc2)n1-c1ccc(F)cc1)NNC(=O)c1cccc(O)c1,7.6,.,.,1.7,.
CCOC(=O)N1CCN(S(=O)(=O)c2ccc(C(=O)Nc3nc4ccccc4s3)cc2)CC1,-12.6,280.0*[fluorescence artefact?],30.2,3.4,42.1
COC(=O)c1cc(Cl)c(NC(=O)/C=C/c2ccc(OC)c(OC)c2)cc1OC,-39.1,.,.,20.1,.
O=C(O)c1ccc2c(c1)[C@@H]1C=CC[C@@H]1[C@H](c1ccccn1)N2,.,21.0,85.8*,.,68.3*
CCN1/C(=C/c2ccc3ccccc3[n+]2CC)C=Cc2ccccc21,94.1*,138.2,-0.6,-6.4,-3.4
O=C(Cc1cn2ccsc2n1)OCc1ccccc1,0.3,118.5,0.4,-0.4,4.4
Cc1sc(-c2ccncc2)nc1OC(=O)c1ccc(Cl)cc1,-3.5,113.0,10.0,-2.0,7.7
SMILES,Mac1 fbg inh,ERa SRC1 pot,ERb coact inh,CD11b adhes enh,ERa SRC1 inh
COC(=O)c1sc(NC(=O)c2ccc(Cn3cc(Cl)cn3)o2)c(C#N)c1C,75.1,65.9,46.4,-7.7,25.8
O=C(/C=C/c1cccs1)NC(=S)NNC(=O)Cc1cccs1,.,85.4,4.5,.,-7.4
O=C(Cn1cnc2c(cnn2-c2ccc(F)cc2)c1=O)NCC1CCCO1 (centres undefined),.,200.0*,-5.3,.,1.5
N#Cc1c(C(F)(F)F)cc(-c2cccc(Cl)c2)[nH]c1=O,105.6*,.,.,-11.9,.
CC(C)CC(c1nnnn1Cc1ccccc1)N1CCC(C(N)=O)CC1 (centres undefined),.,210.3*[fluorescence artefact?],-12.3,.,-6.2
COc1cc2c(C(=O)N3CCN(c4ccccc4C)CC3)c(C)oc2cc1Br,11.8,.,.,-0.6,.
COC(=O)c1ccc(CSc2nnc(NC(=O)c3cc4c(s3)CCCC4)s2)cc1,-2.0,234.5*,16.6,33.9,0.7
CCN1CCc2nc(NC(=O)Cc3ccc4c(c3)OCCO4)sc2C1,3.4,59.6,19.1,-0.9,53.5*
CCCCCCn1ccc(=N)cc1,56.2*,108.2,-13.5,-4.9,-8.8
CC(=O)Nc1ccc(-n2nnnc2SCC(=O)N2CCN(C(=O)c3ccco3)CC2)cc1,14.1,106.4,-3.3,-4.4,-6.3
CC(C)(C)c1cc(NC(=O)CCSc2nnc3ccccn23)cc(C(C)(C)C)c1,.,138.9,-1.6,.,-3.4
Cc1ccc(S(=O)(=O)N2CCCCC2)cc1C(=O)Nc1ncn[nH]1,-11.4,35.6,58.7*,-4.1,55.4*
COc1ccccc1Nc1nc(N)nc(CSC(=S)N2CC(C)CC(C)C2)n1 (centres undefined),-8.9,.,.,-4.1,.
Cn1c(Cn2nnc(-c3ccccc3)n2)nnc1SCc1ccccc1Cl,15.8,104.7,-12.2,1.4,-1.6
CCOC(=O)CCC(NC(=O)c1ccc(NCN2C(=O)CCC2=O)cc1)C(=O)OCC (centres undefined),1.6,61.2,54.0*,-4.1,29.0
NS(=O)(=O)c1ccc(NC(=O)c2ccccc2C(=O)N2CCCCC2)cc1,4.8,113.7,-7.3,-2.2,-2.6
Cc1nnc2n(-c3ccccc3)c(=O)c3c4c(sc3n12)COC(C(C)C)C4 (centres undefined),-8.5,100.6,-2.5,6.5,-4.1
CC(=O)Nc1sc2c(c1C#N)CCCC2,-23.6,90.5,-19.8,-3.2,-11.9
O=C(OC1CCCCC1)c1ccc2c(c1)C1C=CCC1C(C(=O)O)N2 (centres undefined),-59.2,.,.,150.0*,.
Cc1ccc(-n2nnnc2SCC(=O)c2c(N)n(CC(C)C)c(=O)n(C)c2=O)cc1,-47.9,242.1*,-6.4,0.6,-7.6
CN(C)c1ccnc(Oc2ccc(C(C)(C)C)cc2)c1C#N,13.6,.,.,-2.8,.
CCc1ccc(CNc2ccc(O)cc2)cc1,32.5,70.7,55.5*[fluorescence artefact?],10.2,26.2
C[C@]12CC[C@@H]3c4ccc(O[C@@H]5O[C@H](C(=O)O)[C@@H](O)[C@H](O)[C@H]5O)cc4CC[C@H]3[C@@H]1C[C@@H](O)[C@@H]2O,.,429.1*,9.9,.,-8.4
COc1ccc(/C=C\C(=O)CC(O)(c2ccccc2)C(F)(F)F)cc1 (centres undefined),-19.3,73.3,2.1,-0.2,7.9
